Only some compounds are listed: those with a hit (about 5.8% of all), similar ones and a draw of the others.
TRPV1 agonist = agonists of human vanilloid receptor 1 (TRPV1). Q8NER1. TRPV1-expressing cells, Fluo-8 calcium influx, agonist mode. activation, % at 8.33 µM. hit rate 0.19% among 320,000; in the data active = activation above about 80%; inconclusive = between about 30% and that limit; also: 0% is about no effect
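Fluo-8 calcium influx in TRPV1-expressing cells, kinetic read (ex 480/em 520 nm). Compound added and read 3 min for agonist activity, followed by capsaicin at EC20 final and 2 min further read for enhancement.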
TRPV1 potentiator = human TRPV1 potentiation; Q8NER1; TRPV1-expressing cells, Fluo-8 calcium influx, capsaicin EC20 potentiation; potentiation, % at 8.33 µM; hit rate 0.02% among 320,000; AID 540277; in the data active = potentiation above about 80%; inconclusive = between about 30% and that limit; also: 0% is about no effect
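TRPV1-expressing cells were cultured overnight at 35.5C and loaded with Fluo-8 calcium dye for 40 to 90 min at room temperature. After a 10 s baseline, compound was added and calcium influx was read kinetically for 3 min (ex 480/em 520 nm).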
VP16 counter = inhibits Gal4-VP16 luciferase reporter, ROR gamma counter-screen. Drosophila S2 Gal4-VP16 UAS-luciferase, luminescence, 20 h. Potency, µM (highest dose often 53.6 µM), inactives show at the highest dose activity, negative = inhibition, most hits filed as inhibitors. hit rate 3.5% among 310,000. AID 2546;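 also: Gal4-VP16 expression switched on by copper sulfate through the metallothionein promoter; potency is read from the fitted curve at half-maximal effect; % is scaled to controls: 0 for no effect and ±100 for the full control effect; nearly all actives have a fitted effect of over 50% in size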
uPA generation = inhibitors of cell surface uPA generation; Potency, µM (doses to about 38.3 µM), for inactives: at the top dose activity change, negative = inhibition, most hits filed as inhibitors; cell surface uPA generation assay, qHTS; hit rate 0.31% among 330,000; active = well fitted inhibition curve with a large enough effect; inconclusive = small, poorly fitted or top-dose-only effect; inactive = no such curve, though single readings can be large or run the other way; tested in mouse RAW 264.7 cells; also: potency is read from the fitted curve at half-maximal effect; % is scaled to controls: 0 for no effect and ±100 for the full control effect; nearly all actives have a fitted effect of over 55% in size
RORgamma inh = ROR gamma (mouse) transcription inhibition; P51450; Drosophila S2 Gal4-RORgamma UAS-luciferase reporter, 20 h; Potency, µM (doses to about 53.6 µM), inactives show top-dose activity change, negative = inhibition, actives largely listed as inhibitors; hit rate 5.4% among 310,000; AID 2551; also: potency is read from the fitted curve at half-maximal effect; % is scaled to controls: 0 for no effect and ±100 for the full control effect; nearly all actives have a fitted effect of over 60% in size
Target sequence (P51450 whole entry, looked up, the tested form may be a part): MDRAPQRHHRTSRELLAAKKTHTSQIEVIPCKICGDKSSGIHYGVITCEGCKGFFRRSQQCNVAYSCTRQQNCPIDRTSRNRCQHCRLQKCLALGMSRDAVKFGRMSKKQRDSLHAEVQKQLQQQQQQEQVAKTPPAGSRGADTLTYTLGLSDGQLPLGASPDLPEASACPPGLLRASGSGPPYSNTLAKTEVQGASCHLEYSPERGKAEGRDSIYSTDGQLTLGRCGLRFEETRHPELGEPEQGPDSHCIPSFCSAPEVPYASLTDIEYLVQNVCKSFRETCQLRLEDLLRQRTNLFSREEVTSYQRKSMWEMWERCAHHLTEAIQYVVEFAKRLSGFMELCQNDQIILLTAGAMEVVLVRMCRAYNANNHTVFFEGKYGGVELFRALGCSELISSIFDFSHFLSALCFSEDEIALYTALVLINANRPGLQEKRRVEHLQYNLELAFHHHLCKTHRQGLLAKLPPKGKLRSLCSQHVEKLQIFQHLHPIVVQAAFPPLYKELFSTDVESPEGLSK
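Schneider cells (Drosophila), stable Gal4 DBD–ROR gamma + UAS-luc; 1 hr cmpd preincubation; Cu2+ induction 700 uM final; 20 hr ambient; luminescence.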
Numbers without * were called inactive; ? = inconclusive; nt = not tested or not shown; [ ] = dose if it differs, or a comment. Unless noted, calls follow the shape of the dose curve; as a rule, active = well fitted curve in the direction sought with a large enough effect; inconclusive = small, poorly fitted or top-dose-only effect, or another doubt; inactive = no such curve, though single readings can be large; an effect the other way counts as inactive or inconclusive.

SMILES	TRPV1 agonist	TRPV1 potentiator	VP16 counter	uPA generation	RORgamma inh
O=c1c2ccc(Cl)cc2[nH]c(=S)n1CCCN1CCOCC1	4	-6	?	-5%	7.9µM*
CC(C)CC(=O)NC(=S)Nc1ccc(N2CCOCC2)cc1	-1	-6	?	7%	28µM*
N#C/C(=C(/O)CO/N=C/c1ccccc1Cl)c1nc2ccccc2[nH]1	-1	0	-2%	-13%	-29%
CCOC(=O)C1(Cc2ccc(OC)cc2)CCN(C(=O)[C@@H]2CCCN2C(C)=O)CC1	-5	7	24%	6%	24%
C=C(C(C)=O)C(O)c1ccc(C(F)(F)F)cc1 (configuration not stated)	nt	nt	3%	nt	5%
Cc1ccc(C(c2cc(Cl)c3cccnc3c2O)N2CCN(C)CC2)cc1 (configuration not stated)	5	-10	0.71µM*	-1%	1.3µM*
O=C(O)c1ccccc1OS(=O)(=O)O	nt	nt	-3%	nt	3%
Cc1ccc(Cl)c(NC(=S)N(CCCN2CCOCC2)Cc2ccco2)c1	0	-37	?	-10%	8.9µM*
COc1ccccc1N1CCN(C2=NS(=O)(=O)c3ccccc32)CC1	10	-16	-1%	0%	-6%
CCSCCc1nnc(NC(=O)Nc2cccc(C(F)(F)F)c2)s1	7	-2	18µM*	?	?
CC1=NN(c2ccccc2)C(=O)/C1=C/C=C/c1ccc(N(C)C)cc1	-1	3	-12%	-27%	-12%
COc1ccc(OC)c2c(C)cc(N3CCCN(C)CC3)nc12	-2	4	1%	nt	-31%
COc1cc(/C=C/C(=O)c2ccc(O)cc2O)ccc1O	nt	nt	-24%	nt	?
COc1ccc(Br)cc1/C=N/NC(=O)c1ccc(COc2ccc3c(c2)CCC3)o1	nt	nt	-12%	5%	-20%
C=CCN1CN(Cc2ccco2)CNC1=S	0	-2	?	6%	13µM*
O=C(CCSCc1ccccc1F)NCc1ccc(F)cc1	82*	6	-4%	0%	21%
Cc1cc(N/N=C/c2ccc(F)cc2)nc(NCc2ccccc2)n1	-2	-15	?	-6%	11µM*
N#CC(=C(O)COC(=O)CCC1CCCCC1)c1nc2ccccc2[nH]1	nt	nt	nt	12%	nt
CCOC(=O)c1c(-c2cccs2)csc1NC(=O)CN(CC)CC	?	-7	0%	-1%	?
COc1ccc(N2CCN(C(=O)CSc3nnc4c(C)cc5ccccc5n34)CC2)cc1	-5	1	-5%	-3%	-28%[10 µM]
COC(=O)/C(=C/c1c[nH]c2ccccc12)[N+](=O)[O-]	-5	12	20µM*	3%	?
Cc1cc(C)n(-c2nc(N(C)C)nc(N(C)C)n2)n1	1	19	7.1µM*	2%	2.8µM*
Cc1cc(-n2c(C)cc(C(=O)CSc3ncnc4ccccc34)c2C)no1	0	13	5µM*	-9%	?
COc1ccc2c(c1)C(=O)[C@H](OC(=O)Nc1ccc(C)c(Br)c1)[C@@H](c1ccc(OC)c(Br)c1)O2	nt	nt	-2%	nt	-2%
CC(C)Oc1ccc(C(=O)OCC(=O)NC(=O)NC2CCCC2)cc1	-1	1	nt	6%	nt
SMILES	TRPV1 agonist	TRPV1 potentiator	VP16 counter	uPA generation	RORgamma inh
CCOc1ccc(NC(=O)c2nc(S(=O)(=O)Cc3ccccc3F)ncc2Cl)cc1	1	14	nt	nt	nt
Cc1cccc2[nH]c3c(N4CCC5(CC4)OCCO5)ncnc3c12	16	-15	5µM*	-13%	11µM*
COc1ccc(C)cc1NC(=O)C1CCN(C(=O)c2ccco2)CC1	-2	-1	-12%	5%	10%
COc1ccc(C2C(O)C(c3c[nH]c4ccccc34)=NN2C(=O)CCl)cc1 (configuration not stated)	3	2	10µM*	-4%	13µM*
COc1cccc(C2c3[nH]c4ccccc4c3C[C@H]3C(=O)N(c4ccccc4C(=O)NCCCN4CCOCC4)C(=O)N23)c1 (some centres not stated)	7	2	?	-24%	9%
Cn1nccc1C(=O)NC(=S)Nc1cc(Cl)cc(Cl)c1	14	-4	13µM*	-18%	2.5µM*
c1ccc(COc2cccc(CNCc3cccnc3)c2)cc1	15	-13	10%[10 µM]	0%	5%
CCN(c1ccccc1)S(=O)(=O)c1ccc(NC(=S)NC(=O)c2ccc(Br)o2)cc1	16	-4	16µM*	-3%	4.5µM*
CCC(C)(C)n1nnnc1CN1CCc2ccccc21	0	-3	?	-1%	-12%
CC(C)(C)c1ccc(C(=O)NC(=S)N2CCCC2)cc1	21	-19	0.89µM*	-3%	0.71µM*
Fc1ccc(C2c3cccn3CCN2C(=S)Nc2cccc(Br)c2)cc1 (configuration not stated)	27	-2	?	5%	8.9µM*
O=c1[nH]c2cc([N+](=O)[O-])cc([N+](=O)[O-])c2[nH]c1=O	nt	nt	-3%	nt	-10%
CSc1nn2c(C(F)(F)F)cc(C(F)(F)F)nc2c1C(=O)O	-1	15	-15%	7%	27%
O=C(/C(=N/N=C/c1ccc(O)c(O)c1O)c1ccccc1)c1ccccc1	10	14	10µM*	-7%	?
COc1cc2oc(=O)ccc2cc1-c1c(OC)ccc2ccc(=O)oc12	nt	nt	nt	8.9µM*	nt
COc1ccccc1CCNC(=O)C(=O)c1cn(CC(=O)N2CCOCC2)c2ccccc12	5	21	0%	-3%	38%
c1ccc(-c2nc3cc4ccccc4cc3[nH]2)nc1	?	3	3.2µM*	-13%	2.8µM*
Cc1cccnc1NC(=O)c1ccc([N+](=O)[O-])o1	0	7	-23%	-8%	-37%
C/C(=N\NC(=S)NCCc1ccccc1)c1ccc(O)cc1O	3	29	?	1%	?
CC1(C)OCC(CSC2=C(SCC3COC(C)(C)O3)C(=O)c3ncccc3C2=O)O1 (configuration not stated)	nt	nt	16µM*	nt	11µM*
CCOc1ccc(NC(=O)Cn2sc3nc(C)cc(C)c3c2=O)cc1	23	-25	11µM*	-3%	?
COc1cc(/C=N/n2cnnc2)ccc1OC(=O)c1ccncc1	-2	-4	?	-1%	?
